# Assay outcomes: PubChem, several laboratories
# NALP3 yeast inh: inhibitors of NALP3 inflammasome in yeast; Yeast reconstituted NLRP3/ASC/caspase-1, beta-gal luminescence, 24 h; inhibition, % at 10 µM; hit rate 0.39% among 330,000;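 active means inhibition of 50% or more; inactive means inhibition below 50%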;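 further: plate controls were induced DMSO wells for no effect and uninduced yeast grown without galactose for full effect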
# tim23-1 inh: inhibits growth of tim23-1 mutant yeast; hit rate 1.3% among 330,000; S. cerevisiae tim23-1 growth, BacTiter-Glo luminescence, 24 h; AID 463212; inhibition, % at 20 µM;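 active means growth inhibition of the mutant yeast at or above 50%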;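 further: temperature-sensitive mutant grown at 25 °C; plate controls were DMSO-treated mutant yeast for no effect and medium wells lacking yeast for full effect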
# NALP1 inh: NALP1 inhibition | S. cerevisiae NALP1/ASC/caspase-1 growth, X-gal OD620, 72 h | inhibition, % at 10 µM | hit rate 0.61% among 280,000 | AID 2071; in the data active means inhibition mostly above about 24%, no sharp cut-off; inactive means mostly below about 32%
# TIM10 inh: inhibits growth of TIM10 yeast strain. S. cerevisiae TIM10 strain growth, BacTiter-Glo luminescence, 24 h. hit rate 1.4% among 330,000. inhibition, % at 10 µM;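 active means inhibition of 40% or more at the single tested concentration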;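 further: wild-type TIM10 isogenic control strain grown at permissive 25 °C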
# SKKanGAS inh: inhibitors of SKKanGAS S. pyogenes growth in kanamycin (SK-promoter or general growth effect) | BacTiter-Glo, 6 h | inhibition, % at 7.5 µM | hit rate 1.3% among 300,000 | AID 1662;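 active means mean replicate score, as percent of positive control median, at least 50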;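 further: strain carries kanamycin resistance gene driven by streptokinase promoter and grows in 40 µg/ml kanamycin; loss of luminescence reflects streptokinase promoter inhibition or plain growth inhibition; 0% = median of DMSO wells and 100% = positive control at its reference dose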
# tim10-1 inh: growth inhibitors of tim10-1 mutant yeast | S. cerevisiae tim10-1 ts strain growth, BacTiter-Glo, 24 h | inhibition, % at 20 µM | hit rate 2.2% among 330,000 | AID 463190;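 active means inhibition of at least 40%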;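 further: mutant grown at 25 °C; 0% = DMSO wells with yeast and 100% = wells holding no yeast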
# tim10-1 confirm: confirmation of tim10-1 mutant yeast growth inhibitors | shares compounds with tim10-1 inh | S. cerevisiae tim10-1 ts strain growth, BacTiter-Glo, 24 h | inhibition, % at 20 µM | hit rate 56% among 7,400 | AID 463213;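 active means inhibition of yeast growth at or above a set limit in either of two repeat tests at 20 µM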;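 further: tim10-1 mutant grown at permissive 25 °C to find synthetic lethal compounds; 0% = DMSO yeast wells and 100% = medium wells without yeast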
# TIM10 conf: TIM10 yeast growth inhibition, confirmed; inhibition, % at 10 µM; hit rate 63% among 4,600; shares compounds with TIM10 inh; S. cerevisiae tim10 strain growth, BacTiter-Glo luminescence, 24 h;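 active means inhibition of yeast growth at or above a set limit in either of two replicates at 10 µM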;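 further: this counterscreen used the strain with wild-type TIM10; 0% = yeast with DMSO and 100% = medium wells lacking yeast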
# tim23-1 confirm: tim23-1 yeast growth inhibition, confirmed; inhibition, % at 20 µM; hit rate 83% among 4,400; AID 463218; S. cerevisiae tim23-1 growth, BacTiter-Glo luminescence, 24 h; shares compounds with tim23-1 inh;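 active means inhibition above about 39% in either of two replicate wells at 20 µM, limit read from the data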;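 further: temperature-sensitive tim23-1 mutant grown at 25 °C; 0% = DMSO wells with yeast and 100% = medium wells without yeast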
# An asterisk follows results filed as active; · = no result shown. Only some compounds are listed: those with a hit (about 4.9% of all), similar ones and a draw of the others.
SMILES,NALP3 yeast inh,tim23-1 inh,NALP1 inh,TIM10 inh,SKKanGAS inh,tim10-1 inh,tim10-1 confirm,TIM10 conf,tim23-1 confirm
Cc1ccc(S(=O)(=O)c2c(C)nn(C(C)(C)C)c2OC(=O)c2ccc(Br)o2)cc1,45,70*,3,42*,4,50*,37*,35*,49*
CC(C)c1nnc(NC(=O)C2CCCCC2)s1,40,16,-2,-7,-2,-3,·,·,·
O=C(Cn1c(NCCCCl)nc2ccccc21)c1ccccc1,13,10,·,-7,·,10,·,·,·
O=C(/C=C/c1ccc(OC(F)F)cc1)OCC(=O)N1CCC(c2ccccc2)=N1,-3,-7,·,5,·,2,·,·,·
C(=C\c1nc(N2CCCCCC2)c2ccccc2n1)/c1ccccc1,27,50*,57*,44*,42,46*,31*,19,38
Cc1ccc(-c2[nH]ncc2C(=O)c2cccc(F)c2)c(O)c1,6,30,11,5,-2,33,·,·,·
CN=c1scc(-c2cccs2)n1/N=C/c1ccc(O)c(O)c1O,19,71*,-2,32,5,42*,19,·,84*
O=Nc1c(-c2ccccc2)cc2ccccn12,32,66*,38*,49*,24,50*,43*,29*,63*
NC(=O)CCCn1c(C(=O)c2ccc(Cl)cc2)c2ccc([N+](=O)[O-])cc2[n+]1[O-],21,2,·,-2,23,-1,·,·,·
CC(C)(C)OC(=O)N/N=C\c1ccc([N+](=O)[O-])s1,25,78*,-14,58*,12,75*,50*,71*,64*
COc1cc(/C=N/N2CCN(c3ccccc3OC)CC2)ccc1OC(C)=O,-13,24,-6,-3,-6,24,·,·,·
COc1ccc(OC)c(S(=O)(=O)n2nnc3ccccc32)c1,3,3,7,18,1,19,·,·,·
O=C(NC(=S)NC1CCCc2ccccc21)c1ccco1 (configuration not stated),-21,52*,7,43*,14,51*,41*,43*,58*
Cc1ccsc1/C=N/Nc1nc(=O)[nH]nc1C,2,50*,-5,43*,27,52*,50*,48*,56*
COc1ccc(/C=N/NC(=O)c2nn(C)cc2Br)cc1CSCc1ccco1,18,52*,10,26,0,44*,20,·,47*
CCOC(=O)c1ccc(NC(=S)N(CCN2CCCCCC2)Cc2cccs2)cc1,12,7,21,-1,3,26,·,·,·
C=CCN(CC=C)c1nc2ccccc2nc1C(C#N)C(=O)OCCOC (configuration not stated),33,59*,6,41*,-1,67*,72*,55*,66*
COCCNC(=O)c1cc2c3ccccc3n(C)c2s1,-7,8,-16,-14,-1,10,·,·,·
CCOC(=O)C(=Cc1ccc(F)cc1)C(=O)OCC,46,55*,-10,43*,-4,53*,46*,48*,60*
CN(C)c1ccc(/C=N\NC(=S)SCN2C(=O)C3CCC(C)(C2=O)C3(C)C)cc1 (configuration not stated),9,53*,1,53*,·,61*,52*,-20,47*
COc1ccc(NC(=O)c2ccco2)cc1NC(=O)c1ccc(Br)o1,36,55*,14,76*,-9,44*,23,61*,74*
CN1CCN(C(c2ccc(Cl)cc2)c2cc(Cl)c3cccnc3c2O)CC1 (configuration not stated),40,59*,14,3,101*,40*,24,·,71*
COc1ccc(OCC(=O)Nc2ccc(N3CCN(C(=O)c4ccccc4)CC3)c(Cl)c2)cc1,25,40,16,44*,15,60*,58*,57*,·
Cc1ccccc1C(=O)O/N=C(\N)c1ccccc1,23,57*,17,53*,5,55*,58*,50*,68*
CCN(CC)C(=O)c1cccc2c1C(=O)c1ccccc1-2,0,17,3,10,-4,30,·,·,·
SMILES,NALP3 yeast inh,tim23-1 inh,NALP1 inh,TIM10 inh,SKKanGAS inh,tim10-1 inh,tim10-1 confirm,TIM10 conf,tim23-1 confirm
Cc1ccc(N2C(=O)c3ccc(N)cc3C2=O)cc1C,20,52*,16,34,4,42*,36*,·,43*
COC(=O)/C(=C1/Oc2ccc(C(C)(C)C)cc2S1)C(F)(F)F,-8,6,21,-16,-4,4,·,·,·
CC#CC(=O)N1CCC(C(=O)Nc2ccc(Oc3ccccc3)nc2)CC1,3,-11,9,0,3,-24,·,·,·
O=[N+]([O-])c1ccc(Nc2ccccc2)c2nonc12,22,60*,16,45*,4,49*,37*,39*,67*
CN(C)c1ccc(NS(=O)(=O)c2cc3c4c(c2)CC(=O)N4CCC3)cc1,9,-1,30,9,6,0,·,·,·
Cc1ccc(C(=O)O/N=C(\N)c2ccc(Br)cc2)cc1C,31,21,-19,21,-10,36,·,·,·
O=S(=O)(c1cccc(Br)c1)N1CCN(c2ccnc3cc(Cl)ccc23)CC1,-16,52*,4,36,17,50*,30*,·,47*
CN1/C(=C\C(=O)Nc2ccc(Cl)cc2)C(C)(C)c2ccccc21,18,68*,49,59*,69*,52*,62*,54*,78*
CC(C)[C@H](NC(=O)c1ccccc1)C(=O)OCC(=O)c1ccc(S(=O)(=O)N2CCCCC2)cc1,19,5,·,6,0,15,·,·,·
C[C@@H](C(=O)Nc1nc(-c2ccccn2)cs1)N1C(=O)C2CCCCC2C1=O (some centres not stated),2,17,4,-4,43,2,·,·,·
O=C(N/N=C/c1ccc2c(c1)OCO2)c1ccc2c(c1)OCO2,12,1,2,-1,-4,-9,·,·,·
Oc1c(Br)cc(C2N=C(c3ccccc3)NO2)cc1Br (configuration not stated),7,67*,-12,33,18,44*,58*,·,68*
COc1ccccc1-n1c2nc3ccccc3nc2c2c(=O)n(-c3cc(C)cc(C)c3)cnc21,23,33,22,25,28,26,·,·,·
Cc1cccc(NC(c2ccc(C)s2)c2ccc3ccc(C)nc3c2O)n1 (configuration not stated),4,57*,42,34,77*,93*,86*,·,45*
O=C(Nc1cccc2ccccc12)c1nn(C23CC4CC(CC(C4)C2)C3)cc1[N+](=O)[O-],12,48,10,41*,11,40*,32*,14,·
